Assay results from PubChem BioAssay AID1851 (National Center for Advancing Translational Sciences (NCATS), 2009).
Values joined by “and” are separate entries in the source; they are usually repeats but may differ in a detail not shown here. Identical values can stand only once. Among all 16,000 compounds or so, about 4,000 (25%) were called active. Inconclusive results (about 26%) are left out. The list is a sample of the results. Unmarked numbers belong to inactive results. The call rests on the fitted dose curve; in most records, active means well fitted curve in the direction sought with a large enough effect; inconclusive means small, poorly fitted or top-dose-only effect, or effect the other way; inactive means no such curve, though single readings can be large or run the other way.

What follows are compounds tested against Cytochrome P450 2C9 (Homo sapiens) (UniProt P11712) (assay: Cytochrome panel assay with activity outcomes). Conditions: recombinant CYP, pro-luciferin dealkylation, luminescence, p450-cyp2c9; series mostly up to 57.1 µM; activity, negative = inhibition: at the top concentration.
On the % scale 0 is the no-effect control and ±100 the full control effect.

Sequence of Cytochrome P450 2C9 (Homo sapiens) (P11712 whole entry, looked up): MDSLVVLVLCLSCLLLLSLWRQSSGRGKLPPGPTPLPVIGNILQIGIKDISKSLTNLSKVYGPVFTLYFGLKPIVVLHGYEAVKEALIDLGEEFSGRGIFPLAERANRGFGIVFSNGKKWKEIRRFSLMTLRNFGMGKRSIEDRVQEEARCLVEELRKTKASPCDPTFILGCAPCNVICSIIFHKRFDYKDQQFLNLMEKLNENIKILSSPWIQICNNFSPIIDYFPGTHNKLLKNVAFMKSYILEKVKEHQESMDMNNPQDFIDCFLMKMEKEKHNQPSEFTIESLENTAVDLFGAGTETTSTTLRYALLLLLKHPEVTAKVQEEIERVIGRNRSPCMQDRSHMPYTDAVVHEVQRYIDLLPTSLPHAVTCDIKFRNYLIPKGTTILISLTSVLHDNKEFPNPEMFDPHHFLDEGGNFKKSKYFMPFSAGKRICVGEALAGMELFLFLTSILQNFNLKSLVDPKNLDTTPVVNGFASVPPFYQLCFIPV

Row | Compound | activity, negative = inhibition | AC50
1 | S=C(NCc1ccccn1)Nc1cccc(Cl)c1 | 4.91% | 
2 | NC(=O)CNCCC(c1ccccc1)c1ccccc1 | 14.6% | 
3 | CCc1c(C(=O)O)[nH]c2ccc(Br)cc12 |  | 15.8 µM (active)
4 | Cc1ccc(S(=O)(=O)N[C@H]2COC(=O)[C@@H](Cc3ccccc3)NC(=O)[C@@H](C)COC(=O)C/C=C\[C@@H]2C)cc1 | 7.81% [at 11.4 µM] and -8.92% [at 11.4 µM] | 
5 | Cc1ccc(S(=O)(=O)Oc2ccc(C3C4=C(CCCC4=O)OC4=C3C(=O)CCC4)cc2)cc1 |  | 3.98 µM (active)
6 | CC(=O)[C@@]1(O)Cc2c(O)c3c(c(O)c2[C@H](O[C@H]2C[C@H](N)[C@H](O)[C@H](C)O2)C1)C(=O)c1ccccc1C3=O | -4.2% | 
7 | COc1ccc(COC(=O)N/N=C2/C[C@@H](O)[C@@H](O)[C@@H]3[C@@H]4C(=O)N([C@@H](C)c5ccccc5)C(=O)[C@H]4CC[C@@H]23)cc1 | -19.2% [at 11.4 µM] | 
8 | COc1ccc(-c2nc3c([nH]2)c(=O)n(C)c(=O)n3C)c(OC)c1 | 4.05% | 
9 | O=C(O)/C=C\C(=O)NCc1ccccc1 | 3.41% | 
10 | COc1ccc(CO/N=C/c2c(C)[nH]c(=O)[nH]c2=O)cc1 | -23.5% | 
11 | CN(CCO)c1nc(N)c2c(N)nc3c(c2c1C#N)CC(=O)N3C1CCCC1 |  | 1.41 µM (active)
12 | C=CCn1c(SCc2ccc(C(=O)Nc3ccccc3)cc2)nnc1-c1ccccc1 |  | 3.98 µM (active)
13 | COC(=O)N1CCC2(CC1)CCN(c1ccccn1)CC2 | -3.68% | 
14 | CCOC(=O)C1CCCN(C(=O)c2cc3nc(-c4ccc5c(c4)OCO5)cc(C(F)(F)F)n3n2)C1 (centres undefined) |  | 6.31 µM (active)
15 | Cc1ccc(NC(=S)N2CCN(CCN3C(=O)c4cccc5cccc(c45)C3=O)CC2)cc1 |  | 6.31 µM (active)
16 | O=C(NCCN1CCOCC1)c1ccc2ccccc2c1 | 0.564% | 
17 | COc1cc(N2CCOCC2)ncn1 | -23.1% | 
18 | Cc1ccc(S(=O)(=O)NC(CC(C)C)C(=O)Oc2ccc3c4c(c(=O)oc3c2)CCC4)cc1 (centres undefined) | -27.3% | 
19 | CNc1ncnc2ccc(-c3ccccc3C#N)cc12 | -10.6% [at 2.29 µM] | 
20 | COc1ccc(-c2nc3cnc(N(C)C)nc3n(C[C@H]3CCCO3)c2=O)cc1 | 25.1% | 
21 | Cc1nc(NC(=O)c2ccccc2)sc1-c1csc(Nc2cccc(Cl)c2)n1 |  | 3.55 µM (active)
22 | COc1cccc(N(CC(=O)Nc2cccc(C(C)=O)c2)S(C)(=O)=O)c1 |  | 25.1 µM (active)
23 | CCc1ccccc1NC(=O)CSc1nc(-c2ccccc2)nn1C(=O)c1cccc([N+](=O)[O-])c1 |  | 0.447 µM (active)
24 | Cc1cnc(CNc2ncncc2-c2ccc(C(=O)N(C)C)cc2)cn1 | 26.6% [at 2.29 µM] | 
